# Data: article PMC4336329 (PLoS ONE, 2015)
# The campaign covered roughly 310,000 compounds. About 14,000 (4.5%) showed an effect of 50% or more. Effects have a minus sign here. This is one part of a sample in which strong results are shown more often than they occur.
# Target: human ether-à-go-go-related gene (hERG) potassium channel (human, UniProt Q12809)
# Test: primary screen, population patch clamp on CHO cells stably expressing hERG; higher = less effect of the substance
# 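Note: peak tail current of the secondary pulse compared with the same well before compound.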
# Sequence of human ether-à-go-go-related gene (hERG) potassium channel (Q12809 whole entry, looked up): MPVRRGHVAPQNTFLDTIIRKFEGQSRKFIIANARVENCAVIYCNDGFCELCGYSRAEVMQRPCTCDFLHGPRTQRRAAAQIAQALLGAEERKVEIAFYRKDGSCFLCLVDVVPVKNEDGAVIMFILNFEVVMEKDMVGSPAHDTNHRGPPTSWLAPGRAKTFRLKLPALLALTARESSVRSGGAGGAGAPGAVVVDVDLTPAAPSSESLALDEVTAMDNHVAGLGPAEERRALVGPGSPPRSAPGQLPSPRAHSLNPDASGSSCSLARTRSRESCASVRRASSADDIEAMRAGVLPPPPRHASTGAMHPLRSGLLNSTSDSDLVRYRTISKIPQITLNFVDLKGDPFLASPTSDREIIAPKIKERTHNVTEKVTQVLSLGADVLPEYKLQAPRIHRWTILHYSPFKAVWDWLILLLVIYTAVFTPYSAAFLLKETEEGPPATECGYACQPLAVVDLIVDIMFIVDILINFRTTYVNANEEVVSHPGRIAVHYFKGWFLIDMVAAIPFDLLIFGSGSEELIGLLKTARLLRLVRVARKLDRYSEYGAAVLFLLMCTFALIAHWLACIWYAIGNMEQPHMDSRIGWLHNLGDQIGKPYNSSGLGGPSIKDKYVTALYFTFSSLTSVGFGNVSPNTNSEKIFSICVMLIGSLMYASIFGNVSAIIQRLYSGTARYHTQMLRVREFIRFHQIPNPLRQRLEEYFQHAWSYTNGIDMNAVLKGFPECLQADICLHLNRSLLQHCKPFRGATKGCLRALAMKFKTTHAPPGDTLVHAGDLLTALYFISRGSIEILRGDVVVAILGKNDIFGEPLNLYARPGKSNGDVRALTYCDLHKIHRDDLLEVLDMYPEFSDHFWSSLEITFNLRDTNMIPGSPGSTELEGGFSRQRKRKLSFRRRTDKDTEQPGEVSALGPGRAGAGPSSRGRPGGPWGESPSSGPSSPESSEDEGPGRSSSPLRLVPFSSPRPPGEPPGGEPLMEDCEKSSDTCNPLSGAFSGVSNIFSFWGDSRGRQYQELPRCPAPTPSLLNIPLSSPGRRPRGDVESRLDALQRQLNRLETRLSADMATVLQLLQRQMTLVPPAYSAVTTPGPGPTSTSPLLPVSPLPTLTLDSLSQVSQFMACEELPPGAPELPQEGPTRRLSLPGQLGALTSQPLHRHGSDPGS
row,Structure (SMILES),"hERG current change (%, negative = inhibition) at 10uM"
1,O=S(=O)(c1ccccc1)c1nc(-c2ccco2)oc1NCc1cccnc1,-20.1%
2,CN(C)CCCN(C(=O)COc1ccc(Cl)cc1)c1nc2cc3c(cc2s1)OCO3.Cl,-59.7%
3,CC(=O)Nc1ccc(C(=O)CSc2ncn(-c3ccccc3)n2)cc1,5.72%
4,Cc1cccc2cc(CN(CC3CCCO3)C(=S)Nc3ccccc3)c(=O)[nH]c12 (stereo not drawn),2.39%
5,Cc1ccc(S(=O)(=O)N2CCN(CC(=O)N3CCOCC3)CC2)cc1,16.8%
6,Cc1ccccc1N/N=C/c1ccc(N2CCOCC2)cc1,-2.55%
7,CCOc1cc(CNC(CC)CO)ccc1OCC(=O)Nc1cccc(C(F)(F)F)c1 (stereo not drawn),-68.3%
8,O=C(OC1CCCCC1)c1cc2ccccc2oc1=O,-32.6%
9,c1cncc(C2CCCCN2)c1 (stereo not drawn),-6.38%
10,COc1cccc(C2CC(=O)C3=C(C2)Nc2ccccc2N(C(=O)CCC(=O)O)C3c2ccc(F)cc2)c1 (stereo not drawn),5.1%
11,CCc1cccc(NC(=O)CN(c2ccc(C)cc2)S(=O)(=O)c2c(C)noc2C)c1,8.14%
12,Cc1cccc(NC(=O)NCC(c2ccc(F)cc2)N2CCN(C)CC2)c1 (stereo not drawn),-42.6%
13,Cc1cc(C)c(S(=O)(=O)N2CCN(C(=O)C3COc4ccccc4O3)CC2)c(C)c1 (stereo not drawn),-17%
14,CCN1CCN(CCCNC(=O)c2ccc(CS(=O)c3ccc(Br)cc3)o2)CC1 (stereo not drawn),24.5%
15,CCCCNCC(O)(c1ccc(Cl)cc1)c1ccc(Cl)cc1,-68%
16,CCOC(=O)c1cc(C)sc1NC(=O)CN1CCN(C(=O)C2CCCO2)CC1 (stereo not drawn),-31%
17,Cc1ccc(NC(=O)CCn2cnc3cc(C)c(C)cc32)cc1,-8.26%
18,COc1cccc(C2=CC(=O)C[C@H](c3ccc(F)cc3)C2)c1,-14.9%
19,NS(=O)(=O)c1ccc(CNS(=O)(=O)c2ccc3ccccc3c2)cc1,1.74%
20,CC(C)(C)C(=O)Nc1nnc(SCC(=O)NCc2cccs2)s1,16.3%

row,Structure (SMILES),"hERG current change (%, negative = inhibition) at 10uM"
1,O=C(c1ccccc1)N1CCC(O)(c2ccc3c(c2)OCO3)CC1,-12.4%
2,O=CNCC(=O)NC1CCCCCC1,20.5%
3,Cn1c(N)c(S(=O)(=O)N2CCCC2)c(=O)n(C)c1=O,26.2%
4,C1=C(c2c[nH]c3ccccc23)CCNC1,7.59%
5,O=C(CSCc1cccc(F)c1)N1CCN(c2ccccc2)CC1,-19.2%
6,O=C1CCCC2=C1C(c1ccc(O)c(Br)c1)C1=C(CCCC1=O)N2c1ccccc1,-33%
7,Cc1cc(S(=O)(=O)N2CCN(c3ccccc3C)CC2)ccc1F,1.78%
8,CN(C)c1ccc(/C=C(\NC(=O)c2ccccc2)C(=O)NCc2cccnc2)cc1,-18.9%
9,CCCCn1c(N)c(N(CCOC)C(=O)c2cc(S(=O)(=O)N3CCOCC3)ccc2F)c(=O)[nH]c1=O,16.1%
10,CC(=O)N1CCN(c2ccccc2NC(=O)c2ccc(Br)o2)CC1,-54.4%
11,CCC(=O)c1ccc(OCC(O)CN2CCCCC2)cc1.Cl (stereo not drawn),-21.8%
12,CC(C)(C)OC(=O)N[C@H](Cc1ccccc1)C(=O)N1CCC(C(=O)O)CC1,9.08%
13,CN(CC(=O)Nc1ccccc1Cl)C(=O)COC(=O)C1=COCCO1,5.89%
14,Clc1ccc(C(c2nnnn2CCc2ccccc2)N2CCSCC2)cc1 (stereo not drawn),0.814%
15,O=C(c1cc(COc2c(F)cccc2F)on1)N1CCC(c2ccncc2)CC1,-38.5%
16,O=C(NCCc1c[nH]c2ccccc12)C1CCN(Cc2ccc(Br)cc2)CC1,-54%
17,CCc1ccc(/C=C2\Oc3cc(OS(C)(=O)=O)ccc3C2=O)cc1,11.8%
18,O=C(Nc1ccnn1C1CCN(Cc2c(F)cccc2Cl)CC1)C1CCCC1,-32.1%
19,Cl.O=C(NCCCN1CCOCC1)c1ccc(CSc2ccc(Cl)cc2)cc1,-59.2%
20,CCN(C(=O)C(C)N1C(=O)/C(=C/c2cccs2)SC1=S)C1CCS(=O)(=O)C1 (stereo not drawn),-27.3%

row,Structure (SMILES),"hERG current change (%, negative = inhibition) at 10uM"
1,O=C1c2cccc3cccc(c23)C(=O)N1OS(=O)(=O)c1ccc(Br)cc1,24.2%
2,Clc1ccc(-c2nnc(NCc3ccccc3)c3ccccc23)cc1,-13.3%
3,CCSC(C)CC1C/C(=N/O)c2c(C)noc2C1 (stereo not drawn),-63.4%
4,Cc1ccc(CNC(=O)C2CC(c3cc(C(F)(F)F)cc(C(F)(F)F)c3)=NO2)o1 (stereo not drawn),-12.1%
5,CCN1CCN(C(c2ccccn2)c2c(NC(=O)c3ccccc3)sc(C)c2C)CC1 (stereo not drawn),-59.8%
6,COc1ccccc1NS(=O)(=O)NC(=O)c1cn(C)c2ccccc12,16.8%
7,CCOc1ccc(-c2c(C)n(-c3ccc(OCC)cc3)c3[n+]2CCCCC3)cc1.[O-][Cl+3]([O-])([O-])[O-],-77.7%
8,O=C(NCC(c1ccco1)N1CCc2ccccc2C1)C(=O)Nc1ccccc1F (stereo not drawn),8.09%
9,O=C(CN(Cc1ccccc1)S(=O)(=O)c1ccc(F)cc1)NCc1cccnc1,-57.8%
10,CCOC(=O)N1CCN(C(=O)c2cc3cc(Cl)ccc3[nH]2)CC1,-15.7%
11,Cc1cc(C)n2nc(SCc3nnc(SCc4ccccc4Cl)s3)nc2n1,9.19%
12,COc1ccc(OCC(=O)N2CCN(C(=O)c3ccc([N+](=O)[O-])cc3)CC2)cc1,-67.2%
13,COc1ccc2nc(NC(=O)CSCc3c(C)noc3C)sc2c1,1.24%
14,CCN(CC)CCN(C(=O)c1ccc2c(c1)OCCO2)c1nc2c(Cl)cccc2s1.Cl,-54.7%
15,Cc1nc(NC(=O)/C=C/c2ccccc2)sc1C(=O)Nc1ccccc1Cl,13.3%
16,O=C(Nc1ccc(S(=O)(=O)N2CCOCC2)cc1)c1ccccc1F,6.32%
17,CCN(CC)CCOCCOc1ccccc1F,-3.91%
18,CC(=O)c1ccc(N2C(=NC(=O)COc3ccccc3)SC3CS(=O)(=O)CC32)cc1 (stereo not drawn),-3.89%
19,Cc1cc(NC(=O)CN2CCN(S(=O)(=O)c3ccc(Cl)cc3)CC2)no1,-15.4%
20,Cn1nc(C(=O)N2CCN(S(=O)(=O)c3ccccc3)CC2)c2ccccc2c1=O,-23%
